In PubChem BioAssay (NCATS) one finds Potency data, which are given here for 35 compounds.

SMILES strings stand for the structures. Results filed as inconclusive are left out. Where a call stands in place of a potency, no number is given. Calls of active or inactive are those of the source. Calls follow the shape of the dose curve; as a rule, active = well fitted inhibition curve with a large enough effect; inconclusive = small, poorly fitted or top-dose-only effect, or effect the other way; inactive = no such curve, though single readings can be large or run the other way.
Potency is read from the fitted curve at half-maximal effect.

This experiment can be described thus: Quantitative high throughput screen for delayed death inhibitors of the malarial parasite plastid, 96 hour incubation (AID 488745). Also: nearly all actives have a fitted effect of over 70% in size. The conditions noted are these: Plasmodium falciparum growth; series mostly up to 28.7 µM. The text has this: NIH Molecular Libraries Probe Production Network [MLPCN]
NIH Chemical Genomics Center [NCGC]
Assay Provider: David Fidock and Eric Ekland, Columbia University
The goal of this screen is to discover new antimalarial compounds that act by inhibiting the development of the apicoplast in the malarial parasite Plasmodium falciparum. The biochemical processes that make this organelle essential for erythrocytic stage parasites are not well understood. However, antibiotics such as azithromycin and tetracycline, which target the apicoplast translational machinery, have a potent antimalarial effect.
We have developed a cell-based assay that measures parasite growth based on the expression of an integrated copy of a firefly luciferase reporter. To detect small molecules that cause this 'delayed death' phenotype, erythrocytes infected with the luciferase-expressing parasites were incubated with compounds for either one or two generations, corresponding to 48 and 96 hours, respectively. Compounds that inhibit parasite growth in the second generation, but not the first, should be enriched in antimalarials that target the apicoplast. Growth inhibition is detected by a decrease in luciferase activity
Four microliters of culture medium (RPMI 1640 with 0.5% w/v Albumax (GIBCO), 24 mM sodium bicarbonate and 10 ug/mL gentamycin) were dispensed by a Multi-drop Combi into white solid 1536-well plates (Grenier) and 23 nL compound was added by a pin tool. Four microliters of infected erythrocytes (2% hematocrit, 0.1% parasitemia final concentration) in culture medium were dispensed and the plates incubated for 96 hours at 37 C in 5% CO2. Two microliters of luciferase detection reagent was added and luminescence was detected by a ViewLux (PerkinElmer) reader
Consider `O=NN(CCCl)C(=O)NCCCl`, for which the Potency entry is “inactive”.

Turning to `c1ccc([C@H]2CN3CCSC3=N2)cc1`, the Potency entry was “inactive”.

In the case of `Nc1ccc(S(=O)(=O)Nc2ccnn2-c2ccccc2)cc1`, the Potency entry was “inactive”.

For the compound `CNC[C@H](O)c1cccc(O)c1`, the Potency entry is “inactive”.

Take `Cc1cnc(NC(=O)C2=C(O)c3ccccc3S(=O)(=O)N2C)s1`: the Potency result was “inactive”.

On to `N=c1nc(N2CCCCC2)cc(N)n1O`, for which the Potency entry is “inactive”.

In the case of `NC[C@H](O)c1ccc(O)c(O)c1`, the Potency entry is “inactive”.

Consider `CCN(CC)CCCC(C)Nc1ccnc2cc(Cl)ccc12` (stereo not given), for which the Potency was 262 nM (active).

In the case of `NC(=O)c1cnccn1`, the Potency entry was “inactive”.

Regarding `NS(=O)(=O)c1cc2c(cc1Cl)NC=NS2(=O)=O`, the Potency entry is “inactive”.

In the case of `Nc1nc2c(ncn2COCCO)c(=O)[nH]1`, the Potency entry was “inactive”.

For `CC(C)(Sc1ccc(CCN(CCCCC2CCCCC2)C(=O)NC2CCCCC2)cc1)C(=O)O`, the Potency result is “inactive”.

For the compound `N[C@@H]1CONC1=O`, the Potency result is “inactive”.

Consider `CC(C)(C)NCC(O)c1ccc(O)c(CO)c1` (stereo not given), for which the Potency entry is “inactive”.

With `Cc1[nH]c(=O)c(C#N)cc1-c1ccncc1`, the Potency result was “inactive”.

On to `O=c1n(CCCN2CCN(c3cccc(Cl)c3)CC2)nc2ccccn12`, for which the Potency result is “inactive”.

As to `NNCCc1ccccc1`, the Potency result was “inactive”.

As to `CC(C)NCC(O)COc1ccc(COCCOC(C)C)cc1` (stereo not given), the Potency result was “inactive”.

As to `NCCCC(N)(C(=O)O)C(F)F` (stereo not given), the Potency result was “inactive”.

With `CCCCNc1cc(C(=O)O)cc(S(N)(=O)=O)c1Oc1ccccc1`, the Potency result was “inactive”.

With `Cn1cnc([N+](=O)[O-])c1Sc1ncnc2nc[nH]c12`, the Potency entry is “inactive”.

In the case of `O=C1CCc2cc(OCCCCc3nnnn3C3CCCCC3)ccc2N1`, the Potency entry was “inactive”.

`CCCC(CCC)C(=O)O`: the Potency entry is “inactive”.

`Cc1[nH]c(=O)c(C#N)cc1-c1ccc2nccn2c1`: the Potency entry was “inactive”.

For `Clc1cccc(Cl)c1NC1=NCCN1`, the Potency entry was “inactive”.

As for `OC(CN1CCC(Cc2ccc(F)cc2)CC1)c1ccc(Cl)cc1` (stereo not given), the Potency is 2940 nM (active).

Take `Cc1ccc(N(CC2=NCCN2)c2cccc(O)c2)cc1`: the Potency entry was “inactive”.

For the compound `CC(=O)Oc1ccccc1C(=O)O`, the Potency entry is “inactive”.

Take `CC(C)C[C@H](NC(=O)[C@@H](O)[C@H](N)Cc1ccccc1)C(=O)O`: the Potency was 370 nM (active).

`Cc1ccccc1C(OCCN(C)C)c1ccccc1` (stereo not given): the Potency entry is “inactive”.

Consider `Cc1cn[nH]c1`, for which the Potency entry is “inactive”.

On to `NCCc1ccc(O)c(O)c1`, for which the Potency result is “inactive”.

For `O=C1CCC(N2C(=O)c3ccccc3C2=O)C(=O)N1` (stereo not given), the Potency result is “inactive”.

Take `O=c1[nH]cnc2[nH]ncc12`: the Potency entry is “inactive”.

Turning to `CC(C[N+](C)(C)C)OC(N)=O` (stereo not given), the Potency entry was “inactive”.
